In the antibiotic and cytotoxicity screens of Wong et al. (2023):
Screen size: about 39,000 compounds; about 3,300 (8.5%) were called active. This is one part of a sample in which actives are shown more often than they occur.

Tested on: HepG2
Experiment: cytotoxicity call (relative viability < 0.9)
Conditions: 10 µM

Row | Structure (SMILES) | cytotoxicity call
1 | C[C@@H]1CN([C@@H](C)CO)C(=O)Cc2cc(NC(=O)Nc3ccccc3)ccc2O[C@H]1CN(C)S(=O)(=O)c1cn(C)cn1 | inactive
2 | COc1ccc(NC(=O)N(C)C[C@H]2OCCCC[C@H](C)Oc3ccc(NS(=O)(=O)c4ccc(OC)cc4)cc3C(=O)N([C@@H](C)CO)C[C@H]2C)cc1 | inactive
3 | CC(C)NC(=O)Nc1ccc2c(c1)C(=O)N([C@H](C)CO)C[C@@H](C)[C@H](CN(C)Cc1ccc(C(F)(F)F)cc1)OCCCC[C@@H](C)O2 | active
4 | C[C@@H]1CN([C@H](C)CO)C(=O)Cc2cc(NC(=O)Nc3ccc4c(c3)OCO4)ccc2O[C@H]1CN(C)Cc1ccc(C(F)(F)F)cc1 | active
5 | O=C(OCc1ccccc1)c1ccccc1 | active
6 | C[C@@H]1CN([C@H](C)CO)C(=O)Cc2cc(NC(=O)CCC(F)(F)F)ccc2O[C@@H]1CN(C)S(=O)(=O)c1ccccc1 | inactive
7 | CCc1ccc(Nc2c3c(nc4ccccc24)CCC3)cc1 | active
8 | Cc1ccc(S(=O)(=O)N(C)C[C@@H]2Oc3ccc(N(C)C)cc3CC(=O)N([C@H](C)CO)C[C@H]2C)cc1 | inactive
9 | CN1CCN(C(=O)C[C@@H]2CC[C@@H]3[C@H](COC[C@H](O)CN3C(=O)Nc3cc(Cl)cc(Cl)c3)O2)CC1 | inactive
10 | COC(=O)c1cn(-c2cccc(N)c2)nn1 | inactive
11 | C[C@H](CO)N1C[C@H](C)[C@@H](CN(C)C(=O)c2ccncc2)Oc2cc(C#Cc3ccncc3)ccc2S1(=O)=O | active
12 | C[C@@H]1CCCCO[C@H](CN(C)C(=O)Nc2ccccc2)[C@H](C)CN([C@H](C)CO)C(=O)c2cc(NC(=O)CCC(F)(F)F)ccc2O1 | inactive
13 | C[C@H](CO)N1C[C@H](C)[C@H](CN(C)Cc2ccc(C(=O)Nc3ccccc3N)cc2)Oc2c(NC(=O)Nc3ccc(F)cc3)cccc2C1=O | inactive
14 | O=C1c2ccccc2[C@](Cc2ccccc2I)(C(=O)NCC(F)(F)F)[C@H](c2ccc(CO)cc2)N1C1CCCCC1 | inactive
15 | COc1ccc(S(=O)(=O)N(C)C[C@H]2Oc3ccc(NS(=O)(=O)c4ccccc4)cc3CC(=O)N([C@H](C)CO)C[C@@H]2C)cc1 | inactive
16 | COc1ccc(C#Cc2cccc(-c3nc(C(=O)N4CCN(Cc5ccccc5)CC4)cc4c3[C@@H](CCO)N(S(=O)C(C)(C)C)C4)c2)cc1OC (some centres not stated) | inactive
17 | CC(C)CNC(=O)[C@@]1(c2ccc([N+](=O)[O-])cc2)CC(=O)N(CC23CC4CC(CC(C4)C2)C3)[C@@H]1c1ccc(CO)cc1I | inactive
18 | C[C@H]1CCCCO[C@@H](CN(C)Cc2ccc(C(=O)O)cc2)[C@@H](C)CN([C@@H](C)CO)C(=O)c2cc(NC(=O)C3CCCCC3)ccc2O1 | inactive
19 | C[C@H]1CCCCO[C@@H](CN(C)Cc2ccc(C(F)(F)F)cc2)[C@@H](C)CN([C@@H](C)CO)C(=O)c2cc(NC(=O)NC3CCCCC3)ccc2O1 | active
20 | COc1ccc([C@@H]2CC=CC[C@H](C)Oc3ccccc3C(=O)N(C)[C@H](Cc3ccccc3)C(=O)N2)c(OC)c1 | inactive
21 | C[C@@H]1CCCCO[C@H](CN(C)S(=O)(=O)c2ccc(Cl)cc2)[C@H](C)CN([C@@H](C)CO)C(=O)c2cc(NS(=O)(=O)c3ccc(Cl)cc3)ccc2O1 | active

Row | Structure (SMILES) | cytotoxicity call
22 | C[C@@H]1CN([C@@H](C)CO)C(=O)Cc2cc(NS(=O)(=O)c3ccccc3)ccc2O[C@@H]1CN(C)S(=O)(=O)c1ccc(F)cc1 | inactive
23 | CC(C)NC(=O)N(C)C[C@@H]1Oc2c(NS(=O)(=O)c3ccc(Cl)cc3)cccc2C(=O)N([C@H](C)CO)C[C@@H]1C | inactive
24 | C[C@H]1CN([C@@H](C)CO)C(=O)c2cc(NC(=O)Nc3ccc4c(c3)OCO4)ccc2O[C@H]1CN(C)Cc1ccc(-c2ccccc2)cc1 | inactive
25 | COc1ccc(NC(C)=S)cc1C | inactive
26 | C[C@H]1CN([C@@H](C)CO)C(=O)c2cccc(NC(=O)Nc3ccccc3)c2O[C@@H]1CN(C)Cc1ccc(Oc2ccccc2)cc1 | inactive
27 | C[C@@H]1CN([C@@H](C)CO)C(=O)CCCn2nncc2CO[C@@H]1CN(C)Cc1cccc2c1OCCCO2 | inactive
28 | C[C@@H]1CCCCO[C@H](CN(C)S(=O)(=O)c2cccs2)[C@H](C)CN([C@H](C)CO)C(=O)c2cc(NC(=O)c3ccccc3)ccc2O1 | inactive
29 | C[C@@H]1CN([C@H](C)CO)C(=O)c2cccc(NC(=O)Nc3ccc4c(c3)OCO4)c2O[C@@H]1CN(C)Cc1ccc(-c2ccccc2)cc1 | inactive
30 | Cc1noc(C)c1NC(=O)N(C)C[C@H]1Oc2ccc(NC(=O)Nc3ccc(C(F)(F)F)cc3)cc2CC(=O)N([C@H](C)CO)C[C@@H]1C | inactive
31 | COc1ccc(NC(=O)N(C)C[C@H]2Oc3ccc(NC(=O)C4CC4)cc3CC(=O)N([C@H](C)CO)C[C@@H]2C)cc1 | inactive
32 | COc1ccc(CN(C)C[C@H]2OCCCC[C@H](C)Oc3ccc(NC(=O)Nc4cccc5ccccc45)cc3C(=O)N([C@@H](C)CO)C[C@@H]2C)cc1 | inactive
33 | C[C@H]1CN([C@@H](C)CO)C(=O)c2cc(C#CCc3ccccc3)cnc2O[C@H]1CN(C)CC1CCOCC1 | inactive
34 | C[C@H]1CN([C@@H](C)CO)C(=O)Cc2cc(NC(=O)Nc3ccc4c(c3)OCO4)ccc2O[C@H]1CN(C)Cc1ccc(Cl)c(Cl)c1 | active
35 | C[C@@H]1CN([C@@H](C)CO)C(=O)c2cc(NC(=O)CCCN(C)C)ccc2O[C@@H]1CN(C)S(=O)(=O)c1ccccc1 | inactive
36 | C[C@@H]1CN([C@@H](C)CO)C(=O)Cc2cc(NC(=O)C3CC3)ccc2O[C@H]1CN(C)C(=O)Nc1ccc2c(c1)OCO2 | inactive
37 | C[C@@H]1CN([C@H](C)CO)C(=O)c2cc(NC(=O)Nc3ccc(F)cc3)ccc2O[C@H]1CN(C)Cc1ccc(Cl)c(Cl)c1 | inactive
38 | Nc1nc(=O)c2c([nH]1)NC[C@H](CNc1ccc(C(=O)N[C@@H](CCC(=O)O)C(=O)O)cc1)N2C=O | inactive
39 | O=C(CCCCCCC(=O)Nc1ccc([C@H]2C[C@@H](CSc3nc(-c4ccccc4)c(-c4ccccc4)o3)O[C@H](c3ccccc3)O2)cc1)NO | inactive
40 | C[C@H]1CCCCO[C@H](CN(C)C(=O)C2CCCCC2)[C@@H](C)CN([C@@H](C)CO)C(=O)c2cc(NC(=O)NC3CCCCC3)ccc2O1 | inactive
41 | CC(=O)OC1(C(C)=O)CCC2C3CC(C)C4=CC(=O)CCC4(C)C3CCC21C (configuration not stated) | inactive
42 | COc1cc(N2CCC(N)CC2)ccc1Nc1ncc(Cl)c(-c2c[nH]c3ccccc23)n1 | active

Row | Structure (SMILES) | cytotoxicity call
43 | C[C@@H]1CN([C@H](C)CO)S(=O)(=O)c2ccc(C#Cc3cccnc3)cc2O[C@H]1CN(C)CC1CCCC1 | inactive
44 | C[C@@H]1CN([C@@H](C)CO)C(=O)Cc2cc(NC(=O)Nc3ccc(C(F)(F)F)cc3)ccc2O[C@@H]1CN(C)C(=O)Nc1ccc(F)cc1 | active
45 | C[C@@H]1CN([C@@H](C)CO)C(=O)Cc2cc(NC(=O)C3CCCCC3)ccc2O[C@H]1CN(C)Cc1ccc(-c2ccccc2)cc1 | inactive
46 | C[C@H](CO)N1C[C@H](C)[C@H](CN(C)Cc2ccc3c(c2)OCO3)Oc2ccc(NC(=O)C3CC3)cc2C1=O | inactive
47 | C[C@@H]1CCCCO[C@@H](CN(C)Cc2ccncc2)[C@@H](C)CN([C@@H](C)CO)C(=O)c2cc(NC(=O)CCC(F)(F)F)ccc2O1 | inactive
48 | COc1ccc(C#Cc2cnc3c(c2)C(=O)N([C@H](C)CO)C[C@H](C)[C@H](CN(C)S(=O)(=O)c2ccc(C#N)cc2)O3)cc1OC | inactive
49 | C[C@@H]1CN([C@@H](C)CO)C(=O)c2cc(NC(=O)NC3CCCCC3)ccc2O[C@@H](C)CCCCO[C@@H]1CN(C)S(=O)(=O)c1ccc(F)cc1 | inactive
50 | C/C=C/c1ccc2c(c1)O[C@@H](CN(C)C(=O)c1ccc3c(c1)OCO3)[C@H](C)CN([C@H](C)CO)S2(=O)=O | inactive
51 | O=C(C[C@H]1CC[C@H]2[C@@H](COC[C@@H](O)CN2S(=O)(=O)c2cccc(F)c2)O1)NCCCN1CCOCC1 | inactive
52 | C[C@H](CO)N1C[C@H](C)[C@H](CN(C)Cc2ccccc2)OCCCC[C@H](C)Oc2ccc(NS(=O)(=O)c3ccc(F)cc3)cc2C1=O | inactive
53 | CC(C)(C)[S@@](=O)N1Cc2cc(C(=O)NCc3ccc4c(c3)OCO4)nc(-c3cccc(-c4ccccc4)c3)c2[C@H]1CCO | inactive
54 | C=CC[C@@H](CC(=O)N[C@H](CO)Cc1ccccc1)C(=O)N[C@H](COC(=O)[C@@H](CC=C)Cc1ccc(F)cc1)Cc1c[nH]c2ccccc12 | inactive
55 | C[N+](C)(CCOc1ccccc1)Cc1ccccc1.O=C(O)c1cc2ccccc2c(Br)c1O | inactive
56 | C[C@H]1CN([C@@H](C)CO)C(=O)c2cccc(NC(=O)Nc3ccc(C(F)(F)F)cc3)c2O[C@@H]1CN(C)Cc1ccc(C(F)(F)F)cc1 | active
57 | COCC(=O)N(C)C[C@H]1Oc2cc(C#C[C@@H](C)O)ccc2S(=O)(=O)N([C@@H](C)CO)C[C@H]1C | inactive
58 | CC(C)NC(=O)N(C)C[C@H]1Oc2ccc(NS(=O)(=O)c3ccc(F)cc3)cc2CC(=O)N([C@@H](C)CO)C[C@@H]1C | inactive
59 | C[C@@H]1CN([C@@H](C)CO)C(=O)c2cc(Br)cnc2O[C@@H]1CN(C)S(=O)(=O)c1ccccc1 | inactive
60 | C[C@H](CO)N1C[C@H](C)[C@H](CN(C)CC2CC2)OCCCC[C@H](C)Oc2ccc(NC(=O)Nc3cccc4ccccc34)cc2C1=O | inactive
61 | C[C@H](CO)N1C[C@H](C)[C@@H](CN(C)C(=O)Nc2cccc3ccccc23)OCCCC[C@H](C)Oc2ccc(NS(=O)(=O)c3cccs3)cc2C1=O | active
62 | C[C@@H]1CN([C@H](C)CO)C(=O)c2cc(NC(=O)C3CC3)ccc2O[C@H]1CN(C)S(=O)(=O)c1cn(C)cn1 | inactive
63 | COc1ccc(NC(=O)Nc2cccc3c2O[C@@H](CN(C)C(=O)Nc2cccc4ccccc24)[C@H](C)CN([C@H](C)CO)C3=O)cc1 | inactive
